The values that follow come from PubChem BioAssay (EPA / NIEHS).

Each structure is given as a SMILES string. Several values for one entry are separate records, joined by “and”; a condition that tells them apart may be missing. Equal values may be shown once. The source holds several records for some structures; these can differ, active in one and inactive in another. Activity calls are given as the source filed them. The calls were made as follows, unless noted: active = hit-call score of the fitted dose curve at least 0.9, where 1 is the maximum; inactive = score below 0.9.

One test has as its system DIO2 (gene 1734). Put plainly: CCTE_GLTED_hDIO2: CCTE's human Deiodinase 2 (DIO2) Inhibition Assay, Great Lakes Toxicology and Ecology Division (GLTED) Lab (AID 2284050; active = hit-call score of the fitted dose curve at least 0.9, where 1 is the maximum). The method in brief: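 Iodide released by human deiodinase 2 over 3 h with test chemical, measured spectrophotometrically via Sandell-Kolthoff cerium/arsenic reaction. Run n=3; inhibition referenced to DMSO.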

Test [1] is described as follows: CCTE_Shafer_MEA_dev_per_burst_interspike_interval: CCTE's Neural Network Formation Assay for Burst Interspike Interval, Shafer Lab (AID 2284044).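 Also: mean spike spacing inside bursts as AUC over recordings on days 5 7 9 12.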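 As to AC50: potency for a decrease of within-burst interspike interval below DMSO level.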 The method in brief: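 Primary rat cortical neurons on 48-well MEA plates, exposed from day 0 through day 12, treatment renewed at DIV 5 and 9. Within-burst interspike interval recorded days 5, 7, 9, 12, well-averaged, summarised as AUC; negative fit versus DMSO.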

Test [2] in a line: CCTE_Shafer_MEA_dev_burst_duration_mean: CCTE's Neural Network Formation Assay for Mean Burst Duration, Shafer Lab (AID 2284045).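 As to AC50: curve fitted for loss meaning shorter burst duration than DMSO.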 The method in brief:
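Mean single-electrode burst duration (first to last spike), averaged over bursting electrodes per well, then integrated as area-under-curve across recordings at days 5, 7, 9 and 12. Rat cortical cultures on MEAs, compound present from plating, refreshed at feeds.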

Test [3] in a line: CCTE_Shafer_MEA_dev_interburst_interval_mean: CCTE's Neural Network Formation Assay for Mean Interburst Interval, Shafer Lab (AID 2284046).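 Also: well-mean interburst interval of bursting electrodes as AUC over four recording days; curve fitted for decrease in interburst interval relative to DMSO.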 The method in brief:
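Primary rat cortical neurons on PEI-coated 48-well MEA plates (laminin added with cells at plating) (16 electrodes/well), exposed from plating day 0 with renewal at DIV 5 and 9. Mean inter-burst interval averaged over bursting electrodes, AUC across days 5, 7, 9, 12; DMSO baseline.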

A short description of test [4]: CCTE_Shafer_MEA_dev_inter_network_spike_interval_mean: CCTE's Neural Network Formation Assay for Mean Inter-network Spike Interval, Shafer Lab (AID 2284047).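 As to AC50: potency for a decrease in mean inter-network spike interval below DMSO.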 Summed up:
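Mean time between consecutive network-spike peaks, recorded extracellularly (adaptive spike detection) on DIV 5, 7, 9 and 12, summarized as trapezoidal AUC. Rat cortical cultures on MEAs dosed continuously days 0–12, re-dosed at feeds; loss-of-signal fit relative to DMSO.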

A short description of test [5]: CCTE_Shafer_MEA_dev_network_spike_number: CCTE's Neural Network Formation Assay for Number of Network Spikes, Shafer Lab (AID 2284048).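 Also: synchronized bursts across electrodes counted on days 5 7 9 12 and integrated as AUC.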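 As to AC50: fit as a loss of signal meaning fewer network spikes than DMSO.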 The method in brief: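 Number of network spikes (coordinated firing across electrodes) recorded on days 5, 7, 9 and 12 and summarised as area under the curve. Rat cortical cultures on MEA, continuous compound exposure with full medium/treatment exchange at DIV 5 and 9.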

Test [6] can be described thus: CCTE_Shafer_MEA_dev_network_spike_peak: CCTE's Neural Network Formation Assay for Mean Number of Electrodes in Network Spike, Shafer Lab (AID 2284049).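 As to AC50: fitted for loss of signal meaning fewer electrodes in network spikes than DMSO.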 Summed up:
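Rat cortical primary culture, 1.5 x 10^5 cells/well, 48-well MEA (16 electrodes/well). Dosing day 0 through DIV 12, full media/compound exchange DIV 5, 9. AxIS adaptive spike detection; AUC over days 5/7/9/12; loss-of-signal vs DMSO.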

Test [7] is described as follows: CCTE_Shafer_MEA_dev_spike_duration_mean: CCTE's Neural Network Formation Assay for Mean Spike Duration, Shafer Lab (AID 2284051).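 Also: mean network spike duration pooled as area under curve over DIV 5 to 12 recordings.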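 As to AC50: potency for a decrease in mean network spike duration versus DMSO.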 The method in brief:
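Spontaneous activity was recorded on days 5, 7, 9 and 12 from rat cortical cultures grown on microelectrode arrays and dosed continuously from day 0, with media and compound renewed after the DIV 5 and 9 recordings. Network-spike duration was collapsed by area under the curve.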

The nature of test [8]: CCTE_Shafer_MEA_dev_network_spike_duration_std: CCTE's Neural Network Formation Assay for Standard Deviation of Network Spike Duration, Shafer Lab (AID 2284052).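 Also: hits are decreases in network spike duration SD versus DMSO vehicle.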 Summed up:
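Network spike duration variability was collapsed across recordings on days 5, 7, 9 and 12 by trapezoidal area-under-curve and fitted downward against DMSO. Cultures were rat cortical neurons on PEI-coated MEA plates, dosed continuously from plating, refed with compound DIV 5/9.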

Test [9] in a line: CCTE_Shafer_MEA_dev_per_network_spike_spike_number_mean: CCTE's Neural Network Formation Assay for Mean Number of Spikes in a Network Spike, Shafer Lab (AID 2284053).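 As to AC50: fitted as decrease in spikes per network spike relative to DMSO.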 Summed up:
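Mean spike count within each network spike, taken in a 0.05 s window at its peak, was recorded on days 5, 7, 9 and 12 and integrated as trapezoidal area under the curve. Rat cortical cultures on MEA plates received continuous compound from day 0, refreshed at medium changes on DIV 5 and 9.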

Regarding `CCCCOCN(C(=O)CCl)c1c(CC)cccc1CC`, the AC50 in the test with DIO2 (gene 1734) is 17.6 µM (active).
For the compound `CO/N=C(/C1=NOCCO1)c1ccccc1Oc1ncnc(Oc2ccccc2Cl)c1F`, the AC50 in test [1] is 2.28 µM (active) and 518 nM (active); in [2], 1.23 µM (active) and 858 nM (active); in [3], 2.3 µM (active) and 1.29 µM (active); in [4], 0.52 µM (active); in test [5] it was 527 nM (active) and 449 nM (active); in test [6] it was 1.27 µM (active) and 723 nM (active). Further, the AC50 was 856 nM (active) and 904 nM (active) in test [7]; 889 nM (active) in test [8]; 854 nM (active) and 756 nM (active) in [9]. For the same compound, the result (in [4]; with DIO2 (gene 1734)) was inactive.
Turning to `CNC(=O)Oc1cccc2ccccc12`, the outcome in test [1], in test [2], in test [3], in test [4], in test [5] and in test [7] was inactive. Moreover, the result in test [8] and in [9] was inactive. Also, the AC50 in test [5] was 1000 nM (active); in [6] it was 20.3 µM (active) and 22.6 µM (active); in test [9], 20.1 µM (active).
As to `CN/C(=N\[N+](=O)[O-])NCc1cnc(Cl)s1`, the outcome in test [1], in test [2], in [3], in [4], in test [5] and in [6] was inactive. The compound was called inactive in test [7], in test [8] and in test [9].
`CC(C)=CC1C(C(=O)OCc2coc(Cc3ccccc3)c2)C1(C)C` (configuration not stated): the call in test [1], in [2], in [3], in [4], in test [5] and in test [6] was inactive. The outcome in [7], in [8] and in [9] was inactive. In addition, the AC50 in the test with DIO2 (gene 1734) was 38.5 µM (active).
In the case of `CC(C)(C)C(=O)C(Oc1ccc(Cl)cc1)n1cncn1` (configuration not stated), the outcome in test [1], in test [2], in test [3], in [4], in test [5] and in test [8] was inactive. Moreover, the AC50 in test [6] was 38.7 µM (active); in [7], 40.2 µM (active); in [9], 35.5 µM (active).
On to `CCSC(=O)N1CCCCCC1`, for which the outcome in test [1], in [2], in [3], in test [4], in test [5] and in test [6] was inactive. Further, the outcome in test [7], in [8] and in test [9] was inactive. Further, the AC50 in [6] is 5.75 µM (active).
Take `CCN(CC)c1nc(C)cc(OP(=S)(OC)OC)n1`: the outcome in [1], in [2], in test [4], in test [5] and in [8] was inactive. Moreover, the AC50 in [3] is 88.6 µM (active); in [6] it was 30.8 µM (active); in the test with DIO2 (gene 1734) it was 31.1 µM (active); in test [7], 50 µM (active); in [9], 29.5 µM (active).
For `CCNC(=O)NC(=O)C(C#N)=NOC`, the compound was classed as inactive in test [1], in test [2], in [3], in test [4], in [5] and in test [6]. Moreover, the result in test [7], in [8] and in [9] was inactive.
`Cc1c(COC(=O)[C@@H]2[C@H](/C=C(\Cl)C(F)(F)F)C2(C)C)cccc1-c1ccccc1`: the AC50 is 3.23 µM (active) and 3.43 µM (active) in [1]; 2.29 µM (active) and 1.75 µM (active) in test [2]; 2.8 µM (active) and 2.26 µM (active) in test [3]; 2.3 µM (active) in test [4]; 91.2 nM (active) and 495 nM (active) in [5]; 1.51 µM (active) and 1.19 µM (active) in [6]. The AC50 in test [7] was 2.33 µM (active) and 2.32 µM (active); in test [8] it was 2.29 µM (active) and 2.33 µM (active); in test [9], 665 nM (active) and 864 nM (active). In addition, the outcome in [4] was inactive.
As to `COP(=O)(OC)O/C(C)=C/C(=O)N(C)C`, the outcome in test [1], in test [2], in [3], in [4], in test [5] and in test [6] was inactive. Further, the call in test [7], in [8] and in test [9] was inactive.
On to `N#CN=C1SCCN1Cc1ccc(Cl)nc1`, for which the compound was called inactive in test [1], in [2], in test [3], in test [4], in [5] and in [6]. The compound was called inactive in [7], in test [8] and in test [9].
For the compound `CCOP(=O)(OCC)Oc1nc(Cl)c(Cl)cc1Cl`, the compound was called inactive in [1], in test [2], in test [3], in test [4], in test [5] and in [6]. Besides, the call in test [7], in [8] and in [9] was inactive. In addition, the AC50 was 2980 nM (active) in test [5]; 3.32 µM (active) and 9.79 µM (active) in test [6]; 5.13 µM (active) and 2.98 µM (active) in test [7]; 2980 nM (active) in [8]; 3.09 µM (active) and 15 µM (active) in test [9].
